PubChem BioAssay (NCATS)
Inconclusive results are not listed. Calls of active or inactive are those of the source. Unless noted, the call rests on the fitted dose curve; in most records, active means well fitted curve in either direction with a large enough effect (not every such curve was filed as active); inconclusive means small, poorly fitted or top-dose-only effect, or another doubt; inactive means flat fitted curve, though single readings scatter.

Tests used:
[1] = AP1 Signaling Pathway (AID 357); settings: ME-180 AP-1-bla reporter, EGF-induced, beta-lactamase ratio, 5 h; at 17.2 µM (top of the series) unless noted;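 further: ME-180 reporter cells stimulated with EGF at its EC50 level; on the % scale 0 is the no-effect control and ±100 the full control effect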
Procedure, shortened: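 A ratiometric CCF4 readout (405 nm excitation; 460 and 530 nm emission) quantified AP-1-driven beta-lactamase in ME-180 cells after 5 h with compound and EC50 EGF; AC50 values were derived for activators and inhibitors.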

[2] = NFAT Signaling Pathway (AID 444); settings: Jurkat NFAT-bla M1, carbachol, beta-lactamase ratio, 5 h; at 17.2 µM (top of the series) unless noted;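 further: carbachol stimulus at about its EC50 of 1 µM final; on the % scale 0 is the no-effect control and ±100 the full control effect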
Procedure, shortened: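 Read-out: CCF4 FRET ratio (460 nm/530 nm) after 1 h RT dye loading, used for %activity and AC50 from titration series. Cells: Jurkat NFAT-β-lactamase/M1 line, treated with compound plus 1 uM carbachol for 5 h, 37 °C.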

[3] = Stat Signaling Pathway (AID 446);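 further: ME-180 cervical cancer cells given 40 pM IL-6 alongside compound; SIE-controlled beta-lactamase reporter measured as 460/530 nm FRET emission ratio; on the % scale 0 is the no-effect control and ±100 the full control effect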
Procedure, shortened: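 Reporter line: ME-180 cervical carcinoma, SIE-beta-lactamase. Treatment: compound with 40 pM IL-6, 5 hrs, 37 C, in low-serum OPTI-MEM with 10 mM HEPES pH 7.3. Detection: 460/530 nm fluorescence.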

[4] = target: Glucocorticoid receptor (Homo sapiens) (UniProt P04150); test: GR-GFP Redistribution (AID 450;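 active means compounds whose dose series gives a full or clear partial fitted curve of increased nuclear translocation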; further: potency means the concentration at half of the fitted maximal effect); settings: U2OS GR-GFP nuclear translocation, laser cytometry, 2 h
Glucocorticoid receptor (Homo sapiens), sequence (P04150 whole entry, looked up): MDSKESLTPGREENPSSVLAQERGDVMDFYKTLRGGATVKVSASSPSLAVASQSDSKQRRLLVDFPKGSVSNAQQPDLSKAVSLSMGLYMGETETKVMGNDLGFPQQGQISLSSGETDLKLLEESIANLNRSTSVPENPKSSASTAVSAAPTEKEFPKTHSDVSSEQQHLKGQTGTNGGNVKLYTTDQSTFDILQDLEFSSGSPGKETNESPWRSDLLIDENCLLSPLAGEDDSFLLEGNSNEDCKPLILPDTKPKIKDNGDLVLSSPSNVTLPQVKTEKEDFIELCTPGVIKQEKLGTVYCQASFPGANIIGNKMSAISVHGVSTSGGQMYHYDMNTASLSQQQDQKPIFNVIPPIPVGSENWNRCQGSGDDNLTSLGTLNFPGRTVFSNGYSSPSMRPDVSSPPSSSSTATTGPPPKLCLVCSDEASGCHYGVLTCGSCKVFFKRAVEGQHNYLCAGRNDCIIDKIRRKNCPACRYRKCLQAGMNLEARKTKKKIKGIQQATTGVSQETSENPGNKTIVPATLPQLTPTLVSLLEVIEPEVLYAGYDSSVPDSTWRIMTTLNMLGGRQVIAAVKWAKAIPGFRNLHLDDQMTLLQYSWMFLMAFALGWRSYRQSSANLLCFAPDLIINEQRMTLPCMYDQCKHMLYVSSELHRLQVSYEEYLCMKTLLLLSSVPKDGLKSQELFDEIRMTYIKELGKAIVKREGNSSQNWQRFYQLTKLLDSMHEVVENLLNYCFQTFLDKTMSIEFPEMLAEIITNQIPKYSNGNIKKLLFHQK

O=C1NC(=O)C(C/C=C/c2ccccc2)C(=O)N1
inactive: activity change, negative = inhibition [1] 9.27% | activity change, negative = inhibition [2] -11.1% | outcome [3] | Potency [4] > 20.6 µM

CCn1c(O)c(C(=O)CC2NCCc3ccccc32)c(=O)n(CC)c1=S (stereo unspecified)
inactive: activity change, negative = inhibition [1] 5.38% | activity change, negative = inhibition [2] 22.3% | outcome [3] | Potency [4] > 20.6 µM

O=c1[nH]c(=O)n(C2CCCCC2)c(O)c1C=NCCCn1ccnc1
inactive: activity change, negative = inhibition [1] 0.159% | activity change, negative = inhibition [2] -4.42% | outcome [3] | Potency [4] > 20.6 µM

CCCC12CN3CN(C1)CC(CCC)(C3)C2O (stereo unspecified)
inactive: activity change, negative = inhibition [1] 21.7% | activity change, negative = inhibition [2] -5.01% | outcome [3] | Potency [4] > 20.6 µM

CCCCSP1(=S)NCCCN1
inactive: activity change, negative = inhibition [1] -7.63% | activity change, negative = inhibition [2] -2.25% | outcome [3] | Potency [4] > 20.6 µM

OCCOCC#CCN1CCOCC1
inactive: activity change, negative = inhibition [1] 12.1% | activity change, negative = inhibition [2] -4.14% | outcome [3] | Potency [4] > 20.6 µM

Nc1ccc(C2(c3ccc(N)cc3)CN3CCC2CC3)cc1
inactive: activity change, negative = inhibition [1] 7.52% | activity change, negative = inhibition [2] -2.19% | outcome [3] | Potency [4] > 20.6 µM

O=c1[nH]c2ccccc2c(=O)n1-c1cccc(Cl)c1
inactive: activity change, negative = inhibition [1] 24.2% | activity change, negative = inhibition [2] -3.58% | outcome [3] | Potency [4] > 20.6 µM

CC1(c2ccccc2)NCCN2C(=O)CSC21 (stereo unspecified)
inactive: activity change, negative = inhibition [1] 2.95% | activity change, negative = inhibition [2] -7.83% | outcome [3] | Potency [4] > 20.6 µM

CCCCc1nc2ccccc2c(=O)n1-c1ccccc1O
inactive: activity change, negative = inhibition [1] -4.36% | activity change, negative = inhibition [2] -4.7% | outcome [3] | Potency [4] > 20.6 µM

c1ccc(Cn2ccnc2)cc1
inactive: activity change, negative = inhibition [1] 3.97% | activity change, negative = inhibition [2] -0.8% | outcome [3] | Potency [4] > 20.6 µM

O=c1[nH]c(=O)n(-c2cccc(Cl)c2)c(O)c1C=NCCN1CCCCC1
inactive: activity change, negative = inhibition [1] -0.739% | activity change, negative = inhibition [2] -1.95% | outcome [3] | Potency [4] > 20.6 µM

CCCN(CC#CCO)CCC
inactive: activity change, negative = inhibition [1] -3.1% | activity change, negative = inhibition [2] 3.75% | outcome [3] | Potency [4] > 20.6 µM

C=CCn1c(O)c(C=NCCN(C)C)c(=O)[nH]c1=O
inactive: activity change, negative = inhibition [1] 1.63% | activity change, negative = inhibition [2] -6.46% | outcome [3] | Potency [4] > 20.6 µM

O=c1[nH]c(=O)n(Cc2ccco2)c(O)c1C=NCCN1CCOCC1
inactive: activity change, negative = inhibition [1] 12.8% | activity change, negative = inhibition [2] -0.917% | outcome [3] | Potency [4] > 20.6 µM

CCCc1nc2ccccc2c(=O)n1-c1ccccc1OC
inactive: activity change, negative = inhibition [1] -13.4% | activity change, negative = inhibition [2] 1.18% | outcome [3] | Potency [4] > 20.6 µM

CC(C)OC(=O)c1c(N)n(Cc2ccco2)c2nc3ccccc3nc12
inactive: activity change, negative = inhibition [1] -15.7% | activity change, negative = inhibition [2] 17.6% | outcome [3] | Potency [4] > 20.6 µM

CC(=NCCO)c1c(O)n(C)c(=O)n(C)c1=O
inactive: activity change, negative = inhibition [1] 9.85% | activity change, negative = inhibition [2] -3.31% | outcome [3] | Potency [4] > 20.6 µM

CCCCCCn1c(O)c(C=NCCN2CCCCC2)c(=O)[nH]c1=O
inactive: activity change, negative = inhibition [1] 10.2% | activity change, negative = inhibition [2] 4.87% | outcome [3] | Potency [4] > 20.6 µM

O=c1[nH]c(=O)n(Cc2ccccc2)c(O)c1C=NCCN1CCNCC1
inactive: activity change, negative = inhibition [1] 1.47% | activity change, negative = inhibition [2] -23.3% | outcome [3] | Potency [4] > 20.6 µM

CN(C)CCc1nn[nH]n1
inactive: activity change, negative = inhibition [1] 1.85% | activity change, negative = inhibition [2] -0.26% | outcome [3] | Potency [4] > 20.6 µM

CC(=O)C1(c2ccccc2)CCNCC1
inactive: activity change, negative = inhibition [1] 6.36% | activity change, negative = inhibition [2] -17.3% | outcome [3] | Potency [4] > 20.6 µM

CCOCCN1CCC(OC(C)=O)C(C)C1 (stereo unspecified)
inactive: activity change, negative = inhibition [1] -2.51% | activity change, negative = inhibition [2] -5.87% | outcome [3] | Potency [4] > 20.6 µM

O=c1[nH]c(O)c(C=NC2CCN(Cc3ccccc3)CC2)c(=O)[nH]1
inactive: activity change, negative = inhibition [1] 5.09% | activity change, negative = inhibition [2] -19.6% | outcome [3] | Potency [4] > 20.6 µM

COc1cccc(-n2c(O)c(C=NCCN3CCOCC3)c(=O)[nH]c2=O)c1
inactive: activity change, negative = inhibition [1] 0.139% | activity change, negative = inhibition [2] 11% | outcome [3] | Potency [4] > 20.6 µM

COCCOC(=O)c1c(N)n(Cc2ccco2)c2nc3ccccc3nc12
inactive: activity change, negative = inhibition [1] -12.5% | activity change, negative = inhibition [2] 16.1% | outcome [3] | Potency [4] > 20.6 µM

C=CCOC(=O)C1=C(C)OC(N)=C(C#N)C12C(=O)N(CN1CCOCC1)c1ccccc12 (stereo unspecified)
inactive: activity change, negative = inhibition [1] 2.42% | activity change, negative = inhibition [2] -2.25% | outcome [3] | Potency [4] > 20.6 µM

CC(=O)OC1N=C(c2ccccc2)c2ccccc2NC1=O (stereo unspecified)
inactive: activity change, negative = inhibition [1] -8.32% | activity change, negative = inhibition [2] 11.5% | outcome [3] | Potency [4] > 20.6 µM

COc1ccc(-n2c(SC)nc3ccccc3c2=O)cc1
inactive: activity change, negative = inhibition [1] 0.0474% | activity change, negative = inhibition [2] 12.3% | outcome [3] | Potency [4] > 20.6 µM
